# Screening data (PubChem BioAssay)
# This is a sample that favours compounds with a hit; in the whole collection about 7.9% have one here.
# HCV inhibitor = HCV inhibition; Huh7.5.1 HCVcc-Cre infection, luciferase reporter, 44 h; Potency, µM (highest dose often 41.8 µM), inactives show at the highest dose activity change, negative = inhibition, most hits filed as inhibitors; 340,000 compounds, 3.4% hits; AID 651820; active = well fitted inhibition curve with a large enough effect; inconclusive = small, poorly fitted or top-dose-only effect, or another doubt; inactive = no such curve, though single readings can be large or run the other way; also: potency is read from the fitted curve at half-maximal effect
#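 Infectious HCVcc-Cre (~0.5 moi) was added to cells just after compound, with cells seeded 4 h earlier at 1,000 per well. Luciferase activity after 44 h culture reported infection; substrate was incubated 15 min at room temperature before reading.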
# LASV entry inh = blocks Lassa virus binding to or entry into cells; Lassa virus pseudotype entry inhibition, cell reporter; Potency, µM (highest dose often 37.9 µM), inactives show top-dose activity change, negative = inhibition, actives largely listed as inhibitors; 300,000 compounds, 1.2% hits; AID 540256; calls by dose curve; tested in HEK293 cells; also: potency is read from the fitted curve at half-maximal effect; nearly all actives have a fitted effect of over 50% in size
# MARV entry inh = blocks Marburg virus binding to or entry into cells | Marburg virus pseudotyped entry inhibition, cell reporter | 300,000 compounds, 1.8% hits | Potency, µM (top dose mostly 37.8 µM), without a hit: at the top dose activity change, negative = inhibition, most hits filed as inhibitors; calls by dose curve; tested in HEK293 cells; also: potency is read from the fitted curve at half-maximal effect
# FMDV antiviral = blocks foot and mouth disease virus; FMDV antiviral cell-based qHTS; Potency, µM (highest dose often 57.9 µM), for the others: top-dose activity change, negative = inhibition, hits mostly inhibitors; 410,000 compounds, 1.2% hits; AID 1159524; calls by dose curve; tested in HEK293T cells; also: read-out not given here; potency is read from the fitted curve at half-maximal effect; nearly all actives have a fitted effect of over 45% in size
# HCMV antiviral = human cytomegalovirus inhibition | HFF cells, HCMV-luciferase reporter, 72 h; hits give low values | activity change, negative = inhibition, % at 57.5 µM | 410,000 compounds, 4.5% hits | AID 1259415; in the data active = activity change below about -60%; inconclusive = no clear call, values can overlap the other calls; inactive = above about -39%
#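 Inhibition of viral replication was scored as loss of reporter luminescence in HFFs infected with HCMV-luciferase (MOI 1 PFU/cell) for 72 h; compounds tested at 2 doses, normalized to buffer and Salinomycin controls.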
# Active calls of the source: *; ? = inconclusive; nt = no result given; ! = repeats disagree; [ ] = dose if it differs, or a comment. % is scaled to controls: 0 for no effect and ±100 for the full control effect.
SMILES,HCV inhibitor,LASV entry inh,MARV entry inh,FMDV antiviral,HCMV antiviral
Cc1ccccc1CCNC(=O)c1ccc(Cl)c(S(=O)(=O)N2CC(C)OC(C)C2)c1 (centres undefined),7.9µM*,-20%,?,18µM*,-88*
CC1Cc2ccccc2N1CC(=O)N(C)c1c(N)n(Cc2ccccc2)c(=O)[nH]c1=O (centres undefined),4%,nt,nt,-13%,-12
COc1ccc(OC)c(NC2=C(c3ccccc3)C(=O)c3ccccc32)c1,nt,-14%[46.1 µM],?,-20%,-63*
CNC(=O)c1cc(-c2ccc(F)cc2)cc(-c2ccc(S(=O)(=O)N3CCCC3)cc2)c1N,nt,8.9µM*,nt,nt,nt
CC(=O)NC1=C(N(C)C2CCS(=O)(=O)C2)C(=O)c2ccccc2C1=O (centres undefined),-58%,7.1µM*,?,13µM*,-33
O=C(c1sccc1Br)N1CCN(Cc2ccc3c(c2)OCO3)CC1,?,-3%[46.1 µM],-19%[46.1 µM],-27%,-63*
COc1ccc(/C=C/C(=O)c2nc3ccccc3n2CC(=O)c2ccc(OC)cc2)cc1,-18%,-25%,?,-11%,19
O=C(c1ccccc1)N1CCN(C(=O)N2CCOCC2)CC1,13%,-2%,-10%,-7%,57
COc1ccc(S(=O)(=O)Nc2cccc(S(=O)(=O)N3CCCCCC3)c2)cc1,7%,-11%,4%,25%,6
Cc1[nH]c2ccc(F)cc2c(=O)c1SC(F)(F)[C@@H](F)C(F)(F)F,nt,nt,-14%,nt,nt
CC(C)c1nc(SCC(=O)Nc2ccc(N(C)C)cc2)c2ccccc2n1,?,nt,nt,?,-77*
COc1ccc(OC)c(Nc2cc(-c3ccccc3)nc(N)n2)c1,?,-29%,?,-12%,-90*
CCOC(=O)C1=C(C)NC(SCC(=O)Nc2cc(C)on2)=C(C#N)C1c1cccs1 (centres undefined),10µM*,?,1%,nt,-33
Cc1ccc(S(=O)(=O)NCc2ccc(C(=O)N3CCN(c4ccccn4)CC3)cc2)cc1,?,-24%,?,?,-26
CCOC(=O)Cn1c(=O)c2c(nc(Br)n2Cc2ccccc2Cl)n(C)c1=O,?,?,-20%,?,37
CCOc1cc2c(cc1/C=C/c1noc(C)c1[N+](=O)[O-])OC(C)C2 (centres undefined),?,12%[46.1 µM],7%[46.1 µM],-10%,-61*
CSc1ccccc1C(=O)N1CCC2(CC1)CC(=O)c1ccccc1O2,-13%[8.37 µM],-3%,-19%,?,14
CCOC(=O)c1c(NC(=O)CSc2nnc(-c3cccc(C)c3)n2CC)sc(C(C)=O)c1C,3.5µM*,-25%,?,?,22
CC(C)c1ccc(CNC(=O)CCc2ccccc2)cc1,12%,nt,nt,4%,20
Cc1ccccc1C1(CC(=O)N2CCN(C)CC2)CC(=O)N(Cc2ccncc2)C1=O (centres undefined),nt,nt,nt,-19%,nt
COC(=O)c1ccc(O)cc1,24%,9%,18%,10%,4
Cc1cccc(-c2nc3c(N4CCOCC4)nccc3[nH]2)c1,nt,nt,nt,nt,0
COc1cc(OC)cc(C(=O)N[C@H](C(=O)OCC(=O)Nc2ccc(C)cc2C)C(C)C)c1,-7%,-15%,2%,-8%,-90*
Cc1ccc2nc(C)cc(C(=O)OCC(=O)Nc3cccnc3Cl)c2c1,1%,9%,30%[46.1 µM],-17%,-76*
O=C(Nc1ccccc1O)c1ccc(NC(=O)C2CC2)cc1,-15%,-20%[46.1 µM],?,4%,358
SMILES,HCV inhibitor,LASV entry inh,MARV entry inh,FMDV antiviral,HCMV antiviral
COc1ccc(N2Cc3cccc(C(=O)Nc4ccc(C)c(C)c4)c3C2=O)cc1,nt,19%[46.1 µM],?,11%,-10
CCN1C(=O)C2CCCCN2c2ccc(C(=O)NCCOC)cc21 (centres undefined),-11%,nt,nt,8%,77
Cc1ccc(NC(=O)CCl)cc1S(=O)(=O)N1CCCCCC1,?,-25%,?,22µM*,-98*
COc1cc(OC)cc(-c2oc3cccnc3c2C#CCCO)c1,7.1µM*,nt,nt,-12%,16
O=C(NCc1cccc(C(F)(F)F)c1)c1ccc(=O)[nH]c1,6%,-19%,-1%[46.1 µM],10%,91
O=C(O)[C@@H]1[C@H]2C[C@H]3c4[nH]c5ccccc5c4CCN3C[C@@H]2CC[C@@H]1O,24%,nt,nt,-10%,7
CC1(C)c2ccccc2N2CC(=O)N[C@@]21/C=C/C=C/c1ccccc1,-19%,6%,?,-28%,-66*
Cc1ccc(NC(=O)C2CCN(S(=O)(=O)c3cccc(C(F)(F)F)c3)CC2)nc1,?,-12%,1%,-18%,-94*
C=C1C(=O)O[C@@H]2C[C@@H](C)[C@@H]3C=CC(=O)[C@@]3(C)[C@@H](OC(=O)CC(=O)O[C@H]3[C@@H]4C(=C)C(=O)O[C@@H]4C[C@@H](C)[C@@H]4C=CC(=O)[C@]43C)[C@H]12,1.1µM*,nt,nt,?,-98*
COc1ccccc1N1CCN(C(=O)c2[nH]c(C(F)(F)F)nc2-c2ccccc2)CC1,nt,nt,nt,-11%,-64*
Nc1nc(Nc2ccccc2)sc1C(=O)c1ccccc1,?,?,-16%[46.1 µM],53%,-88*
Cc1ccc(-n2nnnc2C(=Cc2ccc(N(C)C)cc2)c2nnnn2-c2ccc(C)cc2)cc1,?,?,?,nt,-16
C=CCSc1nnc(COc2ccc(=O)n(-c3ccccc3)n2)n1CC,18%,8%,16%[46.1 µM],-2%,-93*
Cc1cc(C)n(-c2ccc(C(=O)Nc3cccc(S(=O)(=O)N(C)C)c3)cc2)n1,5µM*,?,?,22µM*,-96*
CCCc1cc(=O)oc2cc(OCC(=O)NCCCN3CCOCC3)ccc12,0%,14%[46.1 µM],0%[46.1 µM],-16%,-1
CC(NC(=O)c1cccc(Nc2nc3ccccc3n3nnnc23)c1)c1ccccc1 (centres undefined),nt,?,nt,?,-68*
CC1(C)CC(=O)C(C(C2=C(O)CC(C)(C)CC2=O)c2ccc(Br)s2)C(=O)C1 (centres undefined),4%,13µM*,?,5.6µM*,-7
CC1=CC(C)(C)N=C(Nc2nc(C)c3cc(C)cc(C)c3n2)N1,?,nt,nt,?,-97*
CN(C)c1ccc(N/C(=N\S(=O)(=O)c2cccs2)c2ccccc2)cc1,?,nt,1%,42%,-68*
COc1ccccc1Nc1nnc(Cc2ccccc2)c(=O)[nH]1,-12%,-9%[46.1 µM],22%[46.1 µM],-9%,4
C=CCn1c(=O)c2ccccc2n2c(SCC(=O)Nc3sc(C(=O)N(CC)CC)c(C)c3C(=O)OCC)nnc12,6.3µM*!,-28%,?,0%,?
CCOc1ccc(Cl)cc1S(=O)(=O)n1nnc2ccccc21,13%,5%,0%,0%,-11
